In PubChem BioAssay:
The source made the active and inactive calls.

Legend:
Albumin (Bos taurus) = Albumin (Bos taurus) (UniProt P02769); experiment: bovine serum albumin binders on microarray, profiling panel, artefact control for SMM control protein annotation, biochemical, small-molecule microarray, Alexa647 label, 635/667 nm fluorescence (AID 1118); details: BSA-A647 binding, fluorescence 635 nm, higher = more signal;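 further: score merges 667 nm emission intensity and signal-to-noise per printed compound spot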
[1] = small-molecule microarray binders of probe aXIP, primary screen, biochemical, NeuroSMM set, 635/667 nm fluorescence (AID 1119); details: higher = more signal, called active from +8 up or from −8 down;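 further: probe is the protein aXip251-270 applied at 1 µg/mL to compound-printed slides; binding of probe to printed compounds measured as 667 nm fluorescence plus signal to noise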
[2] = small-molecule binders of probe aNOTCH3, primary screen, biochemical, small-molecule microarray, 635/667 nm fluorescence (AID 1120); details: higher = more signal;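 further: probe is a biotin-tagged antibody raised against NOTCH3 rather than NOTCH3 protein; score merges spot fluorescence near 667 nm with spot signal to noise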
[3] = small-molecule binders of probe aNOTCH2, primary screen, biochemical, small-molecule microarray, 635/667 nm fluorescence (AID 1121); details: higher = more signal;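 further: score merges feature fluorescence read at 667 nm with its signal to noise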
[4] = biological target: Carbonic anhydrase 2 (Homo sapiens) (UniProt P00918); experiment: CAII small-molecule binders, profiling panel, biochemical, small-molecule microarray, Alexa647-labelled CAII (AID 1122); details: CAII-A647 binding fluorescence, higher = more signal
[5] = COS7 lysate on small-molecule microarray, probe aHis, 635 nm (AID 1123); details: COS7 cell lysate, fluorescence, higher = more signal;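 further: z-score combines 667nm fluorescence intensity with signal-to-noise per printed compound spot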
[6] = compound binding in COS7 lysate, probe aLAP1, primary screen, cell lysate, small-molecule microarray (AID 1124); details: probe aLAP1, fluorescence, higher = more signal;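 further: lysate comes from COS7 cells expressing LAP1 and is applied at 0.3 µg/mL; score merges spot fluorescence near 667 nm with signal-to-noise over triplicate slides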
Sam68 (KHDRBS1) = experiment: Sam68 small-molecule binders, primary screen, biochemical, small-molecule microarray, 635 nm fluorescence (AID 1125); details: small-molecule microarray binding, higher = more signal;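 further: score merges 667 nm channel intensity with signal to noise over triplicate slides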
[7] = system: Chordin-like protein 2 (CHRDL2); experiment: CHRDL2 small-molecule binders, primary screen, biochemical, small-molecule microarray, 635 nm fluorescence (AID 1126); details: small-molecule microarray binding, fluorescence 635 nm; higher = more signal;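 further: printed compound slides probed with Chrdl2 protein at 4 µg/mL for 1 h at 4 C; score merges 667 nm emission intensity with signal to noise over three replicate slides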
[8] = biological target: Concanavalin-A (Canavalia ensiformis) (UniProt P02866); experiment: ConA small-molecule binders, primary screen, artefact control for SMM control protein annotation, biochemical, small-molecule microarray, Alexa647 label, 635 nm (AID 1127); details: ConA-A647 binding fluorescence, higher = more signal;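 further: z combines 667 nm emission intensity with signal-to-noise across three replicate slides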
[9] = anti-His antibody binders, primary screen, artefact control for SMM control protein annotation, biochemical, small-molecule microarray, 635 nm fluorescence (AID 1128); details: anti-His Alexa647 antibody binding, higher = more signal;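 further: score merges feature fluorescence with signal-to-noise for each printed compound spot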
[10] = system: Human papillomavirus type 1a E7 protein (residues 1-88); experiment: HPV1a E7 small-molecule binders, primary screen, biochemical, small-molecule microarray, residues 1-88, 635 nm (AID 1129); details: small-molecule microarray binding, fluorescence 635 nm; higher = more signal
[11] = biological target: Focal adhesion kinase 1 (Homo sapiens) (UniProt Q05397); experiment: small-molecule microarray binders of FAK, primary screen, biochemical, 635/667 nm fluorescence, BSA, DTT (AID 1130); details: PTK2 binding, 635 nm fluorescence, higher = more signal;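 further: composite of spot emission at 667 nm and signal to noise over triplicate slides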
[12] = system: Fibrinogen (Alexa647-labelled); experiment: fibrinogen binders on compound microarrays, profiling panel, artefact control for SMM control-protein annotation, biochemical, small-molecule microarray, 635/667 nm fluorescence (AID 1131); details: fibrinogen-A647 binding fluorescence, higher = more signal;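 further: z-score merges 667 nm fluorescence with per-spot signal-to-noise over triplicate slides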
[13] = biological target: Follistatin (Homo sapiens) (UniProt P19883); experiment: follistatin binders on small-molecule microarrays, primary screen, biochemical, small-molecule microarray, 635/667 nm fluorescence (AID 1132); details: FST binding, 635 nm fluorescence, higher = more signal
[14] = biological target: Fibroblast growth factor 2 (Homo sapiens) (UniProt P09038); experiment: FGF2 binders on small-molecule microarrays, primary screen, biochemical, small-molecule microarray, 635/667 nm fluorescence (AID 1133); details: small-molecule microarray binding, FGF2, fluorescence 635/667; higher = more signal
[15] = mitochondrial membrane potential change in A549 cells, profiling panel, cell-based, JC-1 fluorescence, basal, 24 h, 100 nL (AID 1138); details: higher = more signal;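 further: A549 lung adenocarcinoma cells under basal conditions with no added stimulus; test concentration not given here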
Lefty1 = Lefty1 binders on small-molecule microarrays, primary screen, biochemical, small-molecule microarray, 635/667 nm fluorescence (AID 1139); details: small-molecule microarray binding, fluorescence 635/667; higher = more signal
[16] = system: wheat germ agglutinin (Triticum aestivum), Alexa647-labelled; experiment: wheat germ agglutinin binders on compound microarrays, profiling panel, artefact control for SMM control-protein annotation, biochemical, small-molecule microarray, 635/667 nm fluorescence (AID 1140); details: WGA-A647 binding, 635 nm fluorescence, higher = more signal;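 further: score merges 667 nm feature emission with signal to noise over triplicate slides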
[17] = biological target: Luciferin 4-monooxygenase (Photinus pyralis) (UniProt P08659); experiment: firefly luciferase enzyme inhibitors, primary screen, biochemical, luminescence, purified enzyme, 2006 set (AID 1141); details: SteadyGlo luminescence, 30 min, higher = more signal, called active from +8 up or from −8 down;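 further: cell-free assay with purified firefly luciferase at 100 ng per well in PBS; test concentration not given here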
Sequence of Luciferin 4-monooxygenase (Photinus pyralis) (P08659 whole entry, looked up): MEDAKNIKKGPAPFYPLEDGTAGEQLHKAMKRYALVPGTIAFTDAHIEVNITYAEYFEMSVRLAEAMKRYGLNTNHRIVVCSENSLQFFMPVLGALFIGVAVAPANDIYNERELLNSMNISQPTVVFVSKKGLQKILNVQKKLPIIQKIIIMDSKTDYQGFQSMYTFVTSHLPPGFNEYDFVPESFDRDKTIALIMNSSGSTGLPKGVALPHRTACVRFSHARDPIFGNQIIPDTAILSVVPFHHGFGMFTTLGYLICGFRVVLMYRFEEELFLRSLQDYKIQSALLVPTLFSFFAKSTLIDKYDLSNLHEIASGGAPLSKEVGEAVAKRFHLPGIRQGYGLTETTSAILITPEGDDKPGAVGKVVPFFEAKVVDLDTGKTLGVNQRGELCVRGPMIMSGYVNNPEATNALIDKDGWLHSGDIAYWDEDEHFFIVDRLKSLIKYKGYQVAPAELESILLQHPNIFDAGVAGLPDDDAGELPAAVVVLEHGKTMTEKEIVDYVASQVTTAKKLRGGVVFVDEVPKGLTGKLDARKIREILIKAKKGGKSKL

Sequence of Focal adhesion kinase 1 (Homo sapiens) (Q05397 whole entry, looked up): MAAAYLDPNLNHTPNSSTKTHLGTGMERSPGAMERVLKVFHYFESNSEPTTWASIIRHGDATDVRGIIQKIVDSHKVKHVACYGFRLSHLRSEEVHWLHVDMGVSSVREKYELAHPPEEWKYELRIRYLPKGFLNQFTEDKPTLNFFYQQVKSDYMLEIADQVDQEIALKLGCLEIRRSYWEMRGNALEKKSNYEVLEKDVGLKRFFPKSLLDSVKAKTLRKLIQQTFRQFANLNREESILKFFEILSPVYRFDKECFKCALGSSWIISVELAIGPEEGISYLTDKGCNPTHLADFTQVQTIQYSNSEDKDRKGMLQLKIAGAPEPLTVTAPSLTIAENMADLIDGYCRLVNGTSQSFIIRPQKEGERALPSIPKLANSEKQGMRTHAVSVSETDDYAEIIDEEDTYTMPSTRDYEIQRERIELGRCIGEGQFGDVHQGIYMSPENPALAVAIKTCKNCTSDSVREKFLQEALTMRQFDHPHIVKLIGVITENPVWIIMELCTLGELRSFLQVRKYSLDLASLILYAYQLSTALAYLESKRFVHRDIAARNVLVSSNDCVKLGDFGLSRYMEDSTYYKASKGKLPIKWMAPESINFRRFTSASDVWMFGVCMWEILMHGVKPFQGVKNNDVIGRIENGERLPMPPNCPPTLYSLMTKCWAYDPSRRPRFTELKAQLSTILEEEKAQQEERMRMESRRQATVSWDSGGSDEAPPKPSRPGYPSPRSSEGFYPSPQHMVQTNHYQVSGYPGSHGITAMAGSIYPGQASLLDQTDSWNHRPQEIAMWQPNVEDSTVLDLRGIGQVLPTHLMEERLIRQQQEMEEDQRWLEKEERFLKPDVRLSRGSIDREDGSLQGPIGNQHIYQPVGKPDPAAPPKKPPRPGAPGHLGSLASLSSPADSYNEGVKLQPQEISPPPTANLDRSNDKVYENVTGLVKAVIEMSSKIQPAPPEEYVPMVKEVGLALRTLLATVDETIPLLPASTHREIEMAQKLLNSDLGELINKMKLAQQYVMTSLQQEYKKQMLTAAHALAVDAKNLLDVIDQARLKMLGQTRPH
Sequence of Fibroblast growth factor 2 (Homo sapiens) (P09038 whole entry, looked up): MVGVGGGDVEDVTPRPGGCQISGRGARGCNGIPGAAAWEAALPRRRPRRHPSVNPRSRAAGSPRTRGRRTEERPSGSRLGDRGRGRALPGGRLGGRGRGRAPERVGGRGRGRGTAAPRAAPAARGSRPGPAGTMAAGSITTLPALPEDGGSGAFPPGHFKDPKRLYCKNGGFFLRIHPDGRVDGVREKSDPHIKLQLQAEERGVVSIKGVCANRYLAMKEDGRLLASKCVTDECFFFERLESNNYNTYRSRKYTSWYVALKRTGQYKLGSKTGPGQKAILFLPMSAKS
Sequence of Albumin (Bos taurus) (P02769 whole entry, looked up): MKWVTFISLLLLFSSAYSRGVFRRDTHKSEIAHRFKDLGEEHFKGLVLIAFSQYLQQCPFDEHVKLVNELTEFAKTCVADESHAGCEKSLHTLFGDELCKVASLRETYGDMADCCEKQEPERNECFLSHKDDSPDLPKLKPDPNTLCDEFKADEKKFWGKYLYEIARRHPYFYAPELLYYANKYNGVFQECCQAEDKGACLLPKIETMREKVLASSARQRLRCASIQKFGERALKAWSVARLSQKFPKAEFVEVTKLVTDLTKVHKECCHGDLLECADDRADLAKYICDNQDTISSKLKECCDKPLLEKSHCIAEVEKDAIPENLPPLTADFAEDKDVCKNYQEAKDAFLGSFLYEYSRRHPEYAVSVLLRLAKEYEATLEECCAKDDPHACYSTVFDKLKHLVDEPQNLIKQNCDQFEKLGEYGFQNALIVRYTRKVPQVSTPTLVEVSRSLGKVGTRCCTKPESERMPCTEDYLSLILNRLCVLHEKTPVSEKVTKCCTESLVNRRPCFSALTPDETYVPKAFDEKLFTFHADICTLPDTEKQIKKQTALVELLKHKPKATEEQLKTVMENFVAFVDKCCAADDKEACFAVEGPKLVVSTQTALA
Sequence of Follistatin (Homo sapiens) (P19883 whole entry, looked up): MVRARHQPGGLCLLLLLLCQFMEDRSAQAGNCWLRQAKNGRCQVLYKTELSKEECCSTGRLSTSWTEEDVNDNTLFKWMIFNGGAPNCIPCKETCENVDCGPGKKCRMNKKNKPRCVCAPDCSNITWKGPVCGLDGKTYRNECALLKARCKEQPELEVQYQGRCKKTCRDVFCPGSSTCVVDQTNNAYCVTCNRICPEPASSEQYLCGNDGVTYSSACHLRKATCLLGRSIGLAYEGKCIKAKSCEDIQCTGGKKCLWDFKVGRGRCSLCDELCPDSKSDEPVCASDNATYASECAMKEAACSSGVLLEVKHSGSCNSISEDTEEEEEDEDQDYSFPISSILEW
Sequence of Concanavalin-A (Canavalia ensiformis) (P02866 whole entry, looked up): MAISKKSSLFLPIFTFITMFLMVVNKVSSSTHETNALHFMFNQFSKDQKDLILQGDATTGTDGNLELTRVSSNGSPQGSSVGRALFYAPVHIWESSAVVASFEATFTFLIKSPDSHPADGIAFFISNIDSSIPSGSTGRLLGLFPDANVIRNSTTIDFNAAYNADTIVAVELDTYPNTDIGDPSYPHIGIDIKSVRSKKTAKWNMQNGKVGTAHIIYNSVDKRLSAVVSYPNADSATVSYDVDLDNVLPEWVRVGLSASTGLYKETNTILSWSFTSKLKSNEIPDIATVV

Row | SMILES | composite z-score (Albumin (Bos taurus)) | composite Z-score [1] | composite z-score [2] | composite z-score [3] | composite z-score [4] | composite z-score [5] | composite z-score [6] | composite z-score (Sam68 (KHDRBS1)) | composite z-score [7] | composite z-score [8] | composite z-score [9] | composite z-score [10] | composite z-score [11] | composite z-score [12] | composite z-score [13] | composite z-score [14] | z-score [15] | composite z-score (Lefty1) | composite z-score [16] | z-score [17]
1 | COCCOC(=O)N1C(=O)[C@@]2(c3ccccc31)[C@H](c1ccccc1OCCO)N1[C@H](c3ccccc3)[C@H](c3ccccc3)OC(=O)[C@H]1[C@@H]2C(=O)N1CCc2cc(OC)c(OC)cc2C1 | -0.274 | 0.511 (inactive) | 0.0833 | -0.0176 | 0.335 | 0.51 | 0.0553 | 1.27 | 0.475 | 1.18 | 1.14 | 0.659 | 0.413 | 0.457 | 1.27 | 1.36 | -1.03 | 0.756 | 0.435 | -0.209 (inactive)
2 | C=CCOc1ccc([C@@H]2CC=C(C(=O)OCC)[C@H](c3cccc(Br)c3)N2S(=O)(=O)c2ccc(C)cc2)cc1 | 0.64 | 0.0809 (inactive) | 0.032 | -0.0784 | -0.125 | 0.491 | 0.11 | 0.099 | 0.314 | 0.709 | -0.296 | 0.0511 | -0.209 | -0.161 | 0.199 | -0.0901 | 3.89 | -0.109 | 0.268 | 0.594 (inactive)
3 | CO[C@H]1O[C@H](CO)[C@@H](OC(=O)c2ccc(Br)cc2)[C@@H]2OC(=O)[C@H](Cc3cccc(Br)c3)C/C=C/C[C@@H](Cc3cccc(Br)c3)C(=O)O[C@@H]12 | 0.695 | 0.528 (inactive) | 0.119 | -0.0486 | 0.439 | 0.806 | 0.72 | 1.18 | 0.511 | 0.583 | 1.58 | 1.05 | 0.214 | 0.647 | 1.02 | 0.897 | 1.02 | 0.442 | 0.31 | 0.0021 (inactive)
4 | COCCCNC(=O)[C@@]1(C)c2ccccc2C(=O)N(c2ccc(C)cn2)[C@H]1c1ccc(CO)cc1 | 0.537 | -0.333 (inactive) | -0.463 | -0.135 | 0.789 | -0.317 | 0.406 | -0.225 | -0.889 | -0.731 | -0.545 | -0.454 | -0.193 | -1.03 | -0.0423 | 0.204 | -0.9 | -0.939 | 0.421 | 0.522 (inactive)
5 | CN1C(=O)C2C=CC(C(O)C3CCCCC3)N(N(c3ccccc3)c3ccccc3)C2C1=O (stereo not given) | -0.0103 | 0.54 (inactive) | 0.367 | 0.232 | 0.72 | 2.56 | 1.21 | -0.864 | -1.04 | -1.27 | -0.392 | -1.14 | 0.0064 | -0.702 | -0.885 | -0.732 | 0.131 | -1.6 | 0.517 | 0.135 (inactive)
6 | COCCOC(=O)N1C(=O)[C@@]2(c3ccccc31)[C@H](c1ccc(OCCO)cc1)N1[C@H](c3ccccc3)[C@H](c3ccccc3)OC(=O)[C@H]1[C@@H]2C(=O)NC[C@H](O)c1ccccc1 | 0.128 | 0.774 (inactive) | 0.327 | -0.084 | 0.505 | 1.91 | 0.123 | 1.29 | 0.508 | 1.02 | 1.95 | 1.23 | 0.327 | 0.937 | 1.32 | 1.03 | 0.414 | 0.714 | 1.05 | -0.652 (inactive)
7 | OCc1ccc(-c2cc[n+](Cc3cccc(OC(F)(F)F)c3)cc2)cc1 | 0.503 | 0.372 (inactive) | 0.11 | -0.0254 | 0.894 | 0.813 | 1.08 | 0.981 | 1.49 | 1.08 | 2.33 | 1.07 | 0.0665 | 0.708 | 1.45 | 1.25 | -0.884 | 1.47 | 0.528 | 0.194 (inactive)
8 | COC(=O)[C@@]1(Cc2ccccc2)[C@H]2c3cc(C(=O)N(C)C)n(Cc4ccccn4)c3C[C@H]2CN1C(=O)c1ccccc1 | 0.723 | 0.146 (inactive) | 0.127 | 0.269 | 0.971 | 3.31 | 1.22 | 1.03 | -1.4 | 1.08 | 1.54 | 0.827 | 1.56 | 1.04 | -0.226 | -0.389 | -0.128 | -0.225 | 0.88 | 1.56 (inactive)
9 | COc1ccc(C(=O)Nc2ccc(CN3C(=O)[C@@]4(O[C@@H](CC(=O)N5Cc6ccccc6C[C@H]5CO)[C@H]([Si](C)(C)c5ccc(OC)cc5)[C@H]4C)c4ccccc43)cc2)cc1 | 0.604 | -0.086 (inactive) | -0.137 | -0.153 | 0.55 | 2.26 | 0.226 | 1.27 | 1.18 | 0.965 | 0.299 | 1.13 | 1.2 | 0.724 | 1.33 | 1.33 | 1.29 | 1.62 | 0.365 | 0.0093 (inactive)
10 | COc1ccc([Si](C)(C)[C@@H]2[C@@H](CCO)O[C@]3(C(=O)N(Cc4cccc(N5C(=O)COc6ccccc65)c4)c4ccccc43)[C@H]2C)cc1 | 0.663 | 0.215 (inactive) | -0.126 | -0.0576 | 0.163 | 1.35 | 0.0386 | 0.19 | -0.117 | 1.03 | 0.279 | 0.733 | 0.0257 | 0.415 | -0.0428 | 0.327 | -1.04 | 0.0695 | 0.764 | -0.123 (inactive)
